Source: PubChem
The list is not random: actives were taken first. Their share in the collection is about 0.34%.
TRPML1 blocker: qHTS for Inhibitors of the Human Mucolipin Transient Receptor Potential 1 (TRPML1); 390,000 tested, 0.02% active; TRPML1-inducible cells, Ca2+ dye fluorescence, FDSS; stronger effect = lower value; inhibition of EC80 agonist-evoked calcium signal; Mucolipin-1 (Homo sapiens), Q9GZU1; activity change, negative = inhibition, % (concentration not given with the values); AID 624415, 2012; in the data active = activity change below about -50%; inconclusive = between about -30% and that limit;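 also: stimulus is agonist 54-4 at its EC80 concentration; % is scaled to controls: 0 for no effect and ±100 for the full control effect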
Target sequence (Q9GZU1 whole entry, looked up): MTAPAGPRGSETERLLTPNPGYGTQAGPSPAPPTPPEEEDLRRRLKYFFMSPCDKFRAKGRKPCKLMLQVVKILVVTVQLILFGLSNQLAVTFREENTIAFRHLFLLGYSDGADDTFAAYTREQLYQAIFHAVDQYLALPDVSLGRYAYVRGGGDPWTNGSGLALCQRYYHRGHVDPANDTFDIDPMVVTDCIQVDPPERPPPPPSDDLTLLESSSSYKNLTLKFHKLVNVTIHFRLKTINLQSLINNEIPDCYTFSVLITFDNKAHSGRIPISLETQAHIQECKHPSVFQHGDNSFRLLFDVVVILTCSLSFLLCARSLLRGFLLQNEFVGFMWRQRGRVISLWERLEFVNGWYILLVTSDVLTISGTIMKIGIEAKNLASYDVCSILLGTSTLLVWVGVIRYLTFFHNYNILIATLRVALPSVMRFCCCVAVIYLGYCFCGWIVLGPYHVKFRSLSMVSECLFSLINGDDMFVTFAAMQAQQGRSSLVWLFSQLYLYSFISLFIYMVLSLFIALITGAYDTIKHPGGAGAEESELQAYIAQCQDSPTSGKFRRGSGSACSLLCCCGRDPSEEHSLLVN
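Tet-induced TRPML1-DL cells loaded with Ca8 no-wash calcium dye were read kinetically on FDSS. Compound addition was followed by EC80 agonist 54-4 (4 uM final); inhibition was read over 110 s.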
uPA surface inh: qHTS for Inhibitors of Cell Surface uPA Generation; Potency, µM (top dose mostly 38.3 µM), inactives show at the top dose activity change, negative = inhibition, most hits filed as inhibitors; AID 540303, 2011; cell surface uPA generation assay, qHTS; 330,000 tested, 0.31% active; active = well fitted inhibition curve with a large enough effect; inconclusive = small, poorly fitted or top-dose-only effect; inactive = no such curve, though single readings can be large or run the other way; tested in mouse RAW 264.7 cells; also: potency is read from the fitted curve at half-maximal effect; % is scaled to controls: 0 for no effect and ±100 for the full control effect; nearly all actives have a fitted effect of over 55% in size
miR-21 reporter: qHTS Assay for Modulators of miRNAs and/orActivators of miR-21. HeLa miR-21 FLuc reporter, luciferase, 48 h. Potency, µM (series often up to 38.3 µM), for inactives: at the top dose activity change, positive = activation, usual class: activators. 340,000 tested, under 10 active. AID 2288, 2010; active = well fitted curve in the direction sought with a large enough effect; inconclusive = small, poorly fitted or top-dose-only effect, or another doubt; inactive = no such curve, though single readings can be large or run the other way;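 also: % of control where 0% means no effect; miR-21 action dims this reporter so a rising signal means less miR-21 action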
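HeLa cells stably expressing CMV-driven firefly luciferase with a downstream miR-21 binding sequence, endogenously expressing miR-21, were treated with titrations (up to about 40uM final) for 48 hours at 37 degree Celsius. Luciferase luminescence was read after lysis.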
TRPML1 agonist: qHTS for Agonists of the Human Mucolipin Transient Receptor Potential 1 (TRPML1); Mucolipin-1 (Homo sapiens), Q9GZU1; TRPML1-expressing cells, Ca2+ dye fluorescence, FDSS; activation, % (concentration not given with the values); 410,000 tested, 0.12% active; AID 624414, 2012; in the data active = activation above about 50%; inconclusive = mostly about 30% to 49%; also: 0% is about no effect
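Calcium fluorescence on an FDSS kinetic reader gave the read-out. Tet-induced TRPML1-DL cells were plated overnight, dye-loaded (Ca8 with quencher, 45-90 min, room temperature, dark), then read 110 s after compound addition, and again 110 s after 4uM final 54-4 (EC80).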
An asterisk follows results filed as active; ? = inconclusive; nt = no result given.

SMILES | TRPML1 blocker | uPA surface inh | miR-21 reporter | TRPML1 agonist
COc1ccc(C)cc1NC(C)C(=O)c1c[nH]c2ccccc12 (centres undefined) | nt | nt | nt | -1.0
CC(=O)Oc1cc(O)c2c(=O)c(OC(C)=O)c(-c3ccc(OC(C)=O)c(OC(C)=O)c3)oc2c1 | nt | 10µM* | nt | nt
COc1ccc(-c2cc3cc(OC)c(OC)cc3cn2)cc1 | -0.6 | -18.1% | nt | -0.1
CCCCCCN(C(=O)CCl)c1ccccc1 | 17.0 | 2.51µM* | 23.5% | 1.0
COc1ccc2c(c1)C1OCCC1C(c1ccco1)N2 (centres undefined) | -5.0 | 2.51µM* | nt | 1.9
COc1ccc(-c2oc3cc(OC(C)=O)cc(OC(C)=O)c3c(=O)c2OC)cc1 | 8.1 | -4.7% | nt | -1.0
COc1ccc(/C=C/c2ccccn2)cc1 | nt | nt | nt | 0.1
CC(C)(C)n1ncc2c(=O)n(Cc3cc(F)ccc3Cl)cnc21 | -1.7 | nt | nt | 2.1
O=C1C(=O)c2ccccc2C(O)=C1CCCCl | 4.1 | 11.2µM* | 29.7% | 2.2
COc1ccc(OC)c(/C=C/c2cc3ccccc3cn2)c1 | nt | nt | nt | -0.6
Cc1cccc(-n2ncc(C(=O)N3CCN(C4CCCCC4)CC3)c2C2CCN(C(=O)OC(C)(C)C)CC2)c1 | ? | nt | 25.4% | 91.5*
COc1cc2c(cc1OC)C(C(=O)Nc1cccc(C)n1)C(c1cccnc1)N(C)C2=O (centres undefined) | 2.7 | -3.9% | -2.0% | -0.5
Cc1nn(C)c(C)c1N1C(=O)c2cccc3c(Br)ccc(c23)C1=O | -11.9 | -4.4% | 18.8% | -0.9
COc1ccc2cc(-c3ccsc3)ncc2c1 | -0.5 | 8.91µM* | nt | 0.7
Cc1ccc(N2CCN(C(=O)c3cnn(-c4ccc(F)cc4F)c3C3CCN(C(=O)OC(C)(C)C)CC3)CC2)c(C)c1 | -9.9 | nt | 1.5% | 57.8*
Cc1ccccc1/C=C/C1=NCCN1 | -10.7 | 3.98µM* | nt | 0.1
Cc1cc(C(Br)(Br)Br)nc2ccccc12 | nt | nt | nt | -0.9
Cc1ccccc1CN1[C@H]2CCCC[C@@H]2OCCS1(=O)=O | nt | nt | nt | -1.0
c1coc(C2Nc3ccccc3C3OCCC23)c1 (centres undefined) | -4.3 | -4.8% | -6.9% | 0.0
O=C(/C=C/c1ccccc1)CC(O)(c1ccccc1)C(F)(F)C(F)F (centres undefined) | -5.5 | ? | ? | 59.4*
O=C1NC(=S)SC1=Cc1cccs1 | -6.7 | -11.4% | nt | -0.6
CC1=Nc2cc(C(=O)N3CCCC3)ccc2Sc2c(C)ccc(C)c21 | -7.2 | 3.98µM* | 28.9% | 1.5
Cc1ccc(C2CCN(C(=O)c3cnn(-c4cccc(Cl)c4)c3C3CCN(C(=O)OC(C)(C)C)CC3)C2)cc1 (centres undefined) | -0.8 | nt | 27.3% | 59.0*
CC(C)(C)n1ncc2c(=O)n(Cc3ccccc3C#N)cnc21 | -28.6 | nt | nt | 0.7
CC(=O)NC(c1cc(Cl)c2ccccc2c1O)C(C)C (centres undefined) | nt | -24.0% | nt | nt
SMILES | TRPML1 blocker | uPA surface inh | miR-21 reporter | TRPML1 agonist
Cc1ccccc1C=O | -0.8 | -2.5% | nt | -0.5
CC(C)C/C(O)=C/c1nc2cc(Cl)ccc2oc1=O | 15.9 | 1.41µM* | 2.9% | 0.5
CC(C)(C)OC(=O)N1CCC(c2c(C(=O)N3CCCCC3)cnn2-c2ccc(F)cc2F)CC1 | -11.7 | nt | -1.7% | 0.3
Cc1ccccc1C(=O)Nc1cccc(NC(=O)c2ccccc2[N+](=O)[O-])c1 | 14.6 | 4.47µM* | -3.5% | -0.9
C/C(=N\NC(=O)c1ccc(O)cc1)c1cccc(NC(=O)c2ccccc2C)c1 | -6.5 | 10µM* | -8.5% | 1.6
COc1ccccc1C(=O)NC(=S)NNC(=O)c1sc2ccccc2c1Cl | 0.6 | -1.8% | -4.5% | 50.9*
COc1ccc2cc(-c3ccccc3)ncc2c1 | -5.1 | ? | -60.9% | -0.1
